# Test results reported in publication PMC11006913.
# Molecular target: NKX3-2 (Homo sapiens, UniProt P78367 192-278)
# Assay: PBM; 200 nM protein, PBS
# Details: dsDNA, one strand shown
# NKX3-2, sequence (P78367 192-278): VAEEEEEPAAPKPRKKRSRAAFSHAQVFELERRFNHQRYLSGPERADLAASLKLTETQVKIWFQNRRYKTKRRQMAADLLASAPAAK
row,Sequence,binding signal
1,GGACCCGA,"10.6 upbm affinity estimate (log intensity, higher = more binding, comparable within an allelic series)"
2,CTCTTGCC,"11.5 upbm affinity estimate (log intensity, higher = more binding, comparable within an allelic series)"
3,AGGTTGTG,"10.7 upbm affinity estimate (log intensity, higher = more binding, comparable within an allelic series)"
4,GCCTGACC,"10.6 upbm affinity estimate (log intensity, higher = more binding, comparable within an allelic series)"
5,GACGGGAC,"10.5 upbm affinity estimate (log intensity, higher = more binding, comparable within an allelic series)"
